Test [1] relates to Wnt5a (protein binding on small-molecule microarray). Description: small molecules binding Wnt5a protein – biophysical, small-molecule microarray, 635/667 nm fluorescence, primary screen (AID 1142).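 Note: fluorescence read at 667 nm with signal to noise per printed feature.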 As to conditions: 635 nm fluorescence, higher = more signal.
A short description of test [2]: ATP-based viability of Huh7 replicon cells – cell-based, CellTiter-Glo luminescence, basal, 48 h, cytotoxicity control for HCV replication inhibitor project, primary screen (AID 1143).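 Note: Huh7 hepatoma cells carrying a hepatitis C replication reporter with no stimulus; test concentration not given here.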 To be noted: higher = more signal, called active from +8 up or from −8 down. (In general: A replicon is a self-replicating genome or part of one, used to study replication in cells.)
Test [3] can be described thus: Pseudomonas biofilm growth suppression – PAO1 strain, BacTiter-Glo luminescence, LB-PBS, primary screen (AID 1144). As to conditions: P. aeruginosa PAO1 biofilm, 12 h, higher = more signal.
Test [4] can be described thus: basal CRE-LacZ reporter activity in PC12 – cell-based, unstimulated, primary screen (AID 1145). To be noted: no forskolin, luminescence, 4.5 h, higher = more signal, called active from +8 up or from −8 down.
Test [5] can be described thus: forskolin-driven CRE-LacZ activity in PC12 – cell-based, CRE-LacZ reporter, forskolin-stimulated, primary screen (AID 1146).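 Note: PC12 cells with 6xCRE LacZ reporter stimulated by forskolin 10 µM; beta-galactosidase reporter signal reflecting CREB driven transcription.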 To be noted: luminescence, 4.5 h, higher = more signal, called active from +8 up or from −8 down.
Test [6] deals with Streptavidin (Streptomyces avidinii) (UniProt P22629). Description: compounds binding control protein streptavidin – biophysical, small-molecule microarray, 635/667 nm fluorescence, artefact control for SMM compound annotation, primary screen (AID 1147).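 Note: signal reflects streptavidin binding to arrayed compounds as a control protein.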 To be noted: higher = more signal.
Streptavidin (Streptomyces avidinii), sequence (P22629 whole entry, looked up): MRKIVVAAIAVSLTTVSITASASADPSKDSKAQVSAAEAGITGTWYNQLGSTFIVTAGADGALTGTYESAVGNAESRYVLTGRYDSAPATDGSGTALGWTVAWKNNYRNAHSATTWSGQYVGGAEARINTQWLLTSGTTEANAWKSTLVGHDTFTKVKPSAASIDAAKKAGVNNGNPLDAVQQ
Test [7] can be described thus: probe aInhba binding on compound microarray – biochemical, small-molecule microarray, 635/667 nm fluorescence, primary screen (AID 1148).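 Note: score merges 667nm spot fluorescence with signal-to-noise for antibody binding to printed compounds.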 To be noted: higher = more signal.
For test [8], the target named is Torsin-1A (Homo sapiens) (UniProt O14656). Description: TOR1A wild-type binding on microarray – cell lysate, small-molecule microarray, lysate, 635/667 nm, primary screen (AID 1149). To be noted: COS7 hTOR1A-WT lysate, 635 nm fluorescence, higher = more signal.
Torsin-1A (Homo sapiens), sequence (O14656 whole entry, looked up): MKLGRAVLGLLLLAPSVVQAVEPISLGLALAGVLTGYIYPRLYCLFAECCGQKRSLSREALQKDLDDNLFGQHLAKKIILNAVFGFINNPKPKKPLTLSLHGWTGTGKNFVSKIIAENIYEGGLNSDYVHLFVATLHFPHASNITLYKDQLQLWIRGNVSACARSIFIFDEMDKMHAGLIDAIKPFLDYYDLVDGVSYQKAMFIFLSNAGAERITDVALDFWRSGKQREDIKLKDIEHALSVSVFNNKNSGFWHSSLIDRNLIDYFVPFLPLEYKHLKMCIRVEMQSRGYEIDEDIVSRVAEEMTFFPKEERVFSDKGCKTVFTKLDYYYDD
Test [9] shares this target. Description: torsin A mutant lysate binding on microarrays – cell lysate, small-molecule microarray, COS7 lysate, 635/667 nm fluorescence, primary screen (AID 1150).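 Note: score pools 667 nm emission and signal to noise measuring lysate protein binding.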 To be noted: COS7 hTOR1A mutant lysate, 635 nm fluorescence, higher = more signal.
Test [10] concerns Sonic hedgehog protein (Shh). The experiment in a line: Sonic hedgehog microarray binding compounds – biochemical, small-molecule microarray, 635/667 nm fluorescence, primary screen (AID 1151).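 Note: Shh protein binding to compounds spotted on small-molecule microarray slides; score combines spot fluorescence intensity with signal-to-noise across triplicate slides.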 To be noted: 635 nm fluorescence, higher = more signal.
Test [11] can be described thus: optical density shifts of acrAB sulA E. coli – strain DRC41, OD650, 48 h, E. coli filamentation inducer project, primary screen (AID 1152).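 Note: E. coli MC1000 strain DRC41 lacking acrAB efflux pump and sulA.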 As to conditions: higher = more signal, called active from +8 up or from −8 down.
Test [12] in a line: probe aLefty1 binding on compound microarray – biochemical, small-molecule microarray, 635/667 nm fluorescence, primary screen (AID 1153).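 Note: score merges spot fluorescence with signal-to-noise ratio from the scanned slide images.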 To be noted: higher = more signal.
Test [13] is described as follows: plasmodial surface anion channel blockers, osmotic lysis – cell-based, P. falciparum Indochina, OD700, 1 h, primary screen (AID 1154). To be noted: P. falciparum Indochina infected RBC osmotic lysis, higher = more signal, called active from +8 up or from −8 down.
Test [14] can be described thus: plasmodial surface anion channel blockers, osmotic lysis – cell-based, P. falciparum Indochina, OD700, 2 h, primary screen (AID 1155).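 Note: lysis reports solute entry through the parasite surface anion channel PSAC.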 To be noted: P. falciparum Indochina infected erythrocytes, higher = more signal, called active from +8 up or from −8 down.
Test [15] can be described thus: changes in parasitized red cell lysis, either direction – P. falciparum Indochina, OD700, 3 h, PSAC antagonist project, primary screen (AID 1156). As to conditions: P. falciparum-infected erythrocytes, osmotic lysis, higher = more signal, called active from +8 up or from −8 down.
A short description of test [16]: plasmodial surface anion channel blockers, osmotic lysis – cell-based, P. falciparum Indochina, OD700, 18 h, primary screen (AID 1157). As to conditions: P. falciparum Indochina infected erythrocytes, osmotic lysis OD700, 18 h; higher = more signal, called active from +8 up or from −8 down.
Test [17] is described as follows: S6 kinase pathway phospho-S6 level changes – cell-based, A549, cytoblot, luminescence, serum-stimulated, primary screen (AID 1158).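 Note: serum-stimulated A549 lung adenocarcinoma cells; signal is phosphorylated S6 detected by cytoblot immunostaining with HRP secondary.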 As to conditions: 5 h, higher = more signal.
The target in test [18] is NADPH oxidase 2 (Homo sapiens) (UniProt P04839). Description: compounds shifting NOX2 Amplex Red fluorescence – cell-based, HEK293-NOX2, PMA-stimulated, NOX inhibitor project, primary screen (AID 1159). Note: test concentration not given here. To be noted: 45 min, higher = more signal, called active from +8 up or from −8 down.
NADPH oxidase 2 (Homo sapiens), sequence (P04839 whole entry, looked up): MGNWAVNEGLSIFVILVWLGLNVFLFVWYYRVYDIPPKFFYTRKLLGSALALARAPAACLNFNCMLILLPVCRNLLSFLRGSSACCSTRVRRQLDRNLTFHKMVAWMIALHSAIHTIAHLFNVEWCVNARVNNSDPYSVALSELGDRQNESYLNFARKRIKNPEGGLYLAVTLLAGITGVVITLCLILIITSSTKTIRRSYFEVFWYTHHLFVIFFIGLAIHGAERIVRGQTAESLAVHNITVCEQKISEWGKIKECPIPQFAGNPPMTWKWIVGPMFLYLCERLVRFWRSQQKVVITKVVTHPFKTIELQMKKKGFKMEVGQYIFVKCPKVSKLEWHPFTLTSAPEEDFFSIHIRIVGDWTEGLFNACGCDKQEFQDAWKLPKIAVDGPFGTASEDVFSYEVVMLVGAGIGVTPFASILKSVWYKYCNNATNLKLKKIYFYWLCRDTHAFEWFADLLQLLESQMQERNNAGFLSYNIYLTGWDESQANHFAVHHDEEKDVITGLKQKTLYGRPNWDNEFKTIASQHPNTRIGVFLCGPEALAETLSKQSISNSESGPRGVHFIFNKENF
Test [19] has as its target NADPH oxidase 4 (Homo sapiens) (UniProt Q9NPH5). Description: compounds shifting NOX4 Amplex Red fluorescence – cell-based, HEK293-NOX4, tetracycline-induced, NOX inhibitor project, primary screen (AID 1160). To be noted: HEK293-NOX4, Amplex Red H2O2 fluorescence, 45 min; higher = more signal, called active from +8 up or from −8 down.
Test [20] addresses NADPH oxidase 5 (Homo sapiens) (UniProt Q96PH1). The experiment in a line: compounds shifting NOX5 Amplex Red fluorescence – cell-based, HEK293-NOX5, NOX inhibitor project, primary screen (AID 1161). To be noted: HEK293-NOX5, ionomycin, 45 min, higher = more signal.

Composite z-score and z-score data for eight compounds are collected here from PubChem BioAssay.

Structures are written as SMILES. Active and inactive are the calls of the source. Unless noted, the rule behind the calls is not given here.

NADPH oxidase 4 (Homo sapiens), sequence (Q9NPH5 whole entry, looked up): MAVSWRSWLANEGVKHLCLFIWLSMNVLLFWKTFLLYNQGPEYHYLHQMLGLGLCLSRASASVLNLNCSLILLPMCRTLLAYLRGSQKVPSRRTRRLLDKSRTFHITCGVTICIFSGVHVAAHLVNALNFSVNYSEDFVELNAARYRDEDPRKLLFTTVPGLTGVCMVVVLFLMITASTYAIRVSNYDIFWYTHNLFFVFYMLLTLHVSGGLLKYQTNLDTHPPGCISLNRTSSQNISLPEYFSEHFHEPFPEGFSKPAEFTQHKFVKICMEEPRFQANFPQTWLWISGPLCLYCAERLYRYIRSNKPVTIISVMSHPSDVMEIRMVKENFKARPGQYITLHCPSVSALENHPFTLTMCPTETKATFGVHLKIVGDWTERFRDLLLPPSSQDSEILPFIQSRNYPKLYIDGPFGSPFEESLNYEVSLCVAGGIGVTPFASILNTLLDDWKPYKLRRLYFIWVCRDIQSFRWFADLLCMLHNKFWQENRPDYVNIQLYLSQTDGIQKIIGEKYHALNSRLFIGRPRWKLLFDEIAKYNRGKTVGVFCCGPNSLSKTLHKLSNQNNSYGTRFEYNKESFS
NADPH oxidase 5 (Homo sapiens), sequence (Q96PH1 whole entry, looked up): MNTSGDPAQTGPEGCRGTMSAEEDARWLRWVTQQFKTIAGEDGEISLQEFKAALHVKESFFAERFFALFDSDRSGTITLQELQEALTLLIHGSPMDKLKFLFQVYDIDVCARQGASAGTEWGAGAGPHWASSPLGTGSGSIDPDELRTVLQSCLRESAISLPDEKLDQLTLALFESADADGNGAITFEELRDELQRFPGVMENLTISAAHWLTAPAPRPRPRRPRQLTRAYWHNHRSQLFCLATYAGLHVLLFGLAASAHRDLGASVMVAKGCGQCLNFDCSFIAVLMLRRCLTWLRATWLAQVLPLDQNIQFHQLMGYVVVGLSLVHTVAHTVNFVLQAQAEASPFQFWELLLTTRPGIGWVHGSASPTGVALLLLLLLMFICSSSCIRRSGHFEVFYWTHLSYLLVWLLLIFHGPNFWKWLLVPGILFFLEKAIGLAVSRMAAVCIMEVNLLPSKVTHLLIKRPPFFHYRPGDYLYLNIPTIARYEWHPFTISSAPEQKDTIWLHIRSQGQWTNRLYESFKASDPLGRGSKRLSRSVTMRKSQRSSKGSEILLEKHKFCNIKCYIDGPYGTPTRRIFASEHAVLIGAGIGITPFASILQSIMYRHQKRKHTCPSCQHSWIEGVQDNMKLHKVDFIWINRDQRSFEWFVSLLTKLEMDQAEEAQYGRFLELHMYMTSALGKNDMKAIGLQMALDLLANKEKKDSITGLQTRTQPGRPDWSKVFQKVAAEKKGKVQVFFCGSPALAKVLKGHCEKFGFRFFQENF

Turning to `C=CC[C@@]1(C(=O)NCC(O)CO)N=C(c2ccc(OCCCO)cc2)O[C@@H]1c1ccccc1` (stereo not given in full), the composite z-score in test [1] was 1.19; in test [6], 0.145; in [7], 0.524; with Torsin-1A (Homo sapiens) [8], 0.373; with Torsin-1A (Homo sapiens) [9] it was 2.47; in test [10], -0.702. In test [12], this compound returned a composite z-score of 0.366. Besides, the z-score in test [2] is -0.834 (inactive); in test [3], 0.627 (inactive); in [4], 0.685 (inactive); in test [5], -0.458 (inactive); in test [11], 0.529 (inactive); in [13], 22.6 (active). The z-score is 4.36 (inactive) in test [14]; 1.12 (inactive) in test [15]; 0.394 (inactive) in test [16]; -0.0453 in [17]; 0.325 (inactive) in test [18]; 1.02 (inactive) in test [19]. For the same compound, the z-score in test [20] was determined as 1.69.

For the compound `O=C1N(CCS(=O)(=O)c2ccccc2)Cc2ccccc2C[C@@]12COC(c1ccc(OCCCO)cc1)=N2`, the composite z-score in test [1] was found to be 0.933; in test [6], 0.758; in [7], 0.325; with Torsin-1A (Homo sapiens) [8], 0.701; with Torsin-1A (Homo sapiens) [9], 0.945; in test [10] it was 2.03. The compound further had a composite z-score in test [12] of 0.153. Besides, the z-score in [2] was -4.36 (inactive); in [3], 0.898 (inactive); in test [4] it was -0.183 (inactive); in test [5] it was -2.06 (inactive); in [11], -2.34 (inactive); in [13], 25.9 (active). For the same compound, the z-score was 15.1 (active) in [14]; 4.23 (inactive) in test [15]; 2.14 (inactive) in test [16]; -0.0579 in [17]; -5.26 (inactive) in test [18]; -0.159 (inactive) in [19]. Moreover, the z-score in test [20] was -3.16.

In the case of `COCCOC(=O)N1C(=O)[C@@]2(c3cc(C#CCNC(N)=O)ccc31)[C@H](C(=O)N1CCCCCCC1)[C@H]1C(=O)O[C@H](c3ccccc3)[C@H](c3ccccc3)N1[C@@H]2c1ccc(OCCO)cc1`, the composite z-score is 0.0855 in test [1]; 0.32 in test [6]; 0.232 in [7]; 0.0121 with Torsin-1A (Homo sapiens) [8]; 0.145 with Torsin-1A (Homo sapiens) [9]; 0.438 in test [10]. In test [12], the composite z-score amounted to 0.174. Moreover, the z-score in test [2] was -0.897 (inactive); in [3], -1.52 (inactive); in test [4] it was 0.22 (inactive); in [5] it was -0.311 (inactive); in [11] it was 0.0904 (inactive); in [13] it was 4.45 (inactive). Moreover, the z-score in test [14] was 1.89 (inactive); in [15] it was 1.99 (inactive); in test [16] it was 1.25 (inactive); in test [17], 0.437; in test [18], 1.53 (inactive); in test [19] it was 1.25 (inactive). The z-score in test [20] was 0.0911.

For `[N-]=[N+]=NCc1ccccc1[C@H]1OC(c2ccc(OCCCO)cc2)=N[C@@]1(Cc1ccccc1N=[N+]=[N-])C(=O)N1CCCCC1`, the composite z-score was determined as 0.163 in test [1]; 1.31 in test [6]; 0.277 in test [7]; 0.84 in the test with Torsin-1A (Homo sapiens) [8]; 0.89 with Torsin-1A (Homo sapiens) [9]; 0.419 in [10]. Further, in test [12], the composite z-score stood at 0.72. Also, the z-score in [2] is -3.39 (inactive); in [3], -0.567 (inactive); in [4] it was 0.236 (inactive); in test [5] it was -1.04 (inactive); in test [11] it was 0.369 (inactive); in [13] it was 27.7 (active). Besides, the z-score in test [14] was 21.4 (active); in [15], 2.7 (inactive); in [16] it was 4.56 (inactive); in [17], -0.0152; in test [18], -2.52 (inactive); in test [19], 0.328 (inactive). Moreover, the z-score in test [20] was -0.575.

In the case of `CC(C)CCC[C@@H](C)[C@H]1CC[C@@]2(C)C3=C(CC[C@]12C)[C@@]1(C)CC[C@H](OC(=O)c2ccc(N)cc2)C(C)(C)C1CC3` (stereo not given in full), the composite z-score in test [1] is 0.279; in test [6] it was 0.143; in test [7], -0.208; with Torsin-1A (Homo sapiens) [8], 0.315; in the test with Torsin-1A (Homo sapiens) [9] it was 0.273; in test [10], 0.49. The compound further came in with a composite z-score in [12] of -0.278. In addition, the z-score is -0.793 (inactive) in test [2]; -0.593 (inactive) in test [3]; 1.39 (inactive) in test [4]; -0.391 (inactive) in [5]; 3.27 (inactive) in [11]; -1.05 (inactive) in [13]. The z-score in test [14] is -1.26 (inactive); in test [15] it was -0.492 (inactive); in test [16] it was -2.86 (inactive); in test [17] it was 1.93; in test [18], -0.759 (inactive); in [19], 0.253 (inactive). Besides, the z-score in test [20] was 0.807.

As to `COCCCNC(=O)[C@@]1(Cc2ccccc2CN=[N+]=[N-])N=C(c2ccc(OCCCO)cc2)O[C@H]1c1ccccc1N=[N+]=[N-]`, the composite z-score amounted to 1.08 in test [1]; 1.37 in [6]; 0.786 in [7]; 0.0556 in the test with Torsin-1A (Homo sapiens) [8]; 0.516 with Torsin-1A (Homo sapiens) [9]; 0.341 in test [10]. The composite z-score in test [12] came out at 0.0643. In addition, the z-score in test [2] is -4.47 (inactive); in test [3] it was -0.867 (inactive); in [4] it was -0.207 (inactive); in test [5] it was -0.834 (inactive); in test [11], 2.51 (inactive); in test [13] it was 36.4 (active). For the same compound, the z-score is 30.8 (active) in [14]; 2.72 (inactive) in test [15]; 3.1 (inactive) in [16]; -0.0478 in test [17]; 0.0139 (inactive) in test [18]; 1.3 (inactive) in test [19]. Moreover, the z-score in [20] is -1.31.

With `CO[C@H]1O[C@H](CO)[C@@H](OC(=O)c2ccc(Br)cc2)[C@@H]2OC(=O)[C@H](Cc3cccc(Br)c3)C/C=C/C[C@@H](Cc3cccc(Br)c3)C(=O)O[C@@H]12`, the composite z-score in test [1] was 0.422; in test [6] it was 0.578; in test [7], -0.0695; with Torsin-1A (Homo sapiens) [8], -0.103; with Torsin-1A (Homo sapiens) [9], 0.442; in test [10], 0.707. In [12], this compound returned a composite z-score of 0.415. For the same compound, the z-score in test [2] is -1.62 (inactive); in [3], -0.0682 (inactive); in test [4], 0.212 (inactive); in test [5], 0.122 (inactive); in [11] it was -0.681 (inactive); in test [13], 1.56 (inactive). The z-score was 0.624 (inactive) in test [14]; -0.778 (inactive) in [15]; 0.484 (inactive) in test [16]; -0.0043 in [17]; -0.129 (inactive) in [18]; 0.211 (inactive) in [19]. In [20], the z-score came out at 0.875.

In the case of `C[C@@]1([C@@H](NC(=O)c2cccs2)c2ccc(-c3ccccc3)cc2)C[C@H]1C1CCCCC1`, the composite z-score was -0.465 in [1]; -0.649 in test [6]; -0.157 in test [7]; -1.24 with Torsin-1A (Homo sapiens) [8]; -0.787 with Torsin-1A (Homo sapiens) [9]; -1.46 in [10]. Also, the composite z-score in test [12] turned out to be 0.371. Moreover, the z-score in test [2] was -4.41 (inactive); in [3], 0.141 (inactive); in [4], 0.201 (inactive); in test [5], -0.169 (inactive); in test [11], -1.79 (inactive); in [13], 1.41 (inactive). The z-score in test [14] is -0.427 (inactive); in [15], 1.13 (inactive); in test [16] it was -1.34 (inactive); in [17], 2.17; in test [18], -4.07 (inactive); in test [19], -4.4 (inactive). Besides, the z-score in test [20] is -1.59.
